We go through 40 compounds from PubChem BioAssay (Tox21).

Results filed as inconclusive are left out. A call without a number means that no potency is given here. The source made the active and inactive calls. The call rests on the fitted dose curve; in most records, active means well fitted cell-killing curve with a large enough effect in the repeat runs; inconclusive means weak or mixed curves, or effect the other way; inactive means no such curve, though single readings can be large or run the other way.

The experiment is described as follows: qHTS assay to identify small molecule antagonists of the vitamin D receptor (VDR) signaling pathway - cell viability counter screen (AID 743225). Further: nearly all actives have a fitted effect of over 50% in size. The settings on record: VDR-bla HEK293T viability, CellTiter-Glo luminescence, 16 h; series mostly up to 61 µM. An excerpt:
U.S. Tox21 Program National Center for Advancing Translational Sciences [NCATS] NIH Chemical Genomics Center [NCGC] U.S. Environmental Protection Agency [EPA] National Institutes of Environmental Health Sciences [NIEHS] National Toxicology Program [NTP] U.S. Food and Drug Administration [FDA] Tox21 Assay Overview: The vitamin D receptor (VDR), a member of nuclear hormone receptor superfamily, plays a critical role in calcium homeostasis and bone metabolism. It is also involved in cell differentiation and growth, and thrombogenicity. To identify the compounds that inhibit VDR signaling, the VDR-UAS-bla HEK 293T cell line (Invitrogen, Carlsbad, CA, USA) containing a beta-lactamase reporter gene under the control of an upstream activator sequence (UAS) was used to screen the Tox21 10K compound library. The cytotoxicity of the Tox21 compound library against the VDR-bla cell line was tested in parallel by measuring the cell viability using CellTiter-Glo assay (Promega, Madison, WI) in the same wells.
Tox21 Assay Protocol Summary: VDR-bla cells were dispensed at 2,000 cells/5 uL of assay medium per well into black wall/clear-bottom 1536-well plates using a Multidrop Combi (Thermo Fisher Scientific, Waltham, MA) dispenser. After the assay plates were incubated at a 37C and 5% CO2 for 4 h, 23 nL of compounds dissolved in DMSO, positive controls or DMSO only was transferred to the assay plate by a Pintool station (Kalypsys, San Diego, CA), followed by addition of 1 uL of 1-alpha, 25-Dihydroxy Vitamin D3 (3 nM, final concentration in the wells) using a Bioraptr Flying Reagent Dispenser (FRD) workstation (Beckman Coulter, Indianapolis, IN). The plates were incubated at 37C and 5% CO2 for 16 h, and then 1 uL of LiveBLAzerTM B/G FRET substrate was added using a Bioraptr FRD. The plates were incubated at room temperature for 2 h and fluorescence intensity was measured by an Envision plate reader (PerkinElmer, Shelton, CT). For cell viability readout that measures cytotoxicity, 3 ul/well of CellTiter-Glo reagent was added into the assay plates using a Bioraptr FRD. After 30 min incubation at room temperature, the luminescence intensity in the plates was measured using a ViewLux plate reader (PerkinElmer).
`Nc1ncn([C@H]2C[C@H](O)[C@@H](CO)O2)c(=O)n1`: the Potency entry is “inactive”. `CCCCC(CC)COC(=O)COc1ccc(Cl)cc1Cl` (stereo not given): the Potency entry is “inactive”. The same measure for `COc1ccc(C(=O)Nc2nc3ccccc3c(NCc3ccccc3)c2C#N)cc1`: “inactive”.

Take `S=C([S-])NCCNC(=S)[S-].[Mn+2]`: the Potency entry is “inactive”. Turning to `CN1C[C@H]2c3ccccc3Oc3ccc(Cl)cc3[C@@H]2C1`, the Potency result is “inactive”. Turning to `CN1Cc2cc(C(=O)N3CCC(C4CCNCC4)CC3)ccc2NC(CC(=O)O)C1=O` (stereo not given), the Potency entry is “inactive”. As for `COc1ccc(C(=O)N2CCN(CC(=O)N3CCOCC3)CC2)cc1`, the Potency result is “inactive”. `COc1ccc(S(=O)(=O)N2C(=O)[C@@](c3ccccc3OC)(N3C[C@H](O)C[C@H]3C(=O)N(C)C)c3cc(Cl)ccc32)c(OC)c1`: the Potency entry is “inactive”. The same measure for `O=[N+]([O-])c1ccc(NCCO)c(OCCO)c1`: “inactive”; for `Nc1cccc(S(=O)(=O)c2cccc(N)c2)c1`: “inactive”; for `COc1cc(Cl)c(OC)cc1N`: “inactive”.

With `CCCCC/C=C\C/C=C\CCCCCCCC(=O)NC(C)c1ccccc1` (stereo not given), the Potency result was “inactive”. As for `CC(C)Nc1ccc(NC(C)C)c2c1C(=O)c1ccccc1C2=O`, the Potency entry is “inactive”. `CCCCCCCCO[C@@H]1O[C@H](CO)[C@@H](O)[C@H](O)[C@H]1O`: the Potency entry is “inactive”.

`OC[C@H]1O[C@@H](OCCc2ccc(O)cc2)[C@H](O)[C@@H](O)[C@@H]1O`: the Potency entry is “inactive”. On to `O=[N+]([O-])c1cccc(S(=O)(=O)O)c1`, for which the Potency result is “inactive”. The same measure for `COCC(C)OC(C)=O` (stereo not given): “inactive”; for `CCc1c(C(=O)NN2CCCCC2)nn(-c2ccc(Cl)cc2Cl)c1-c1ccc(Br)cc1`: “inactive”; for `C[C@@H]1C[C@H]2[C@@H]3CCC4=CC(=O)C=C[C@]4(C)[C@@]3(F)[C@@H](O)C[C@]2(C)[C@@]1(O)C(=O)COC(=O)c1ccncc1`: “inactive”. The same measure for `Nc1ccc(N)c2c1C(=O)c1ccccc1C2=O`: “inactive”; for `COc1ccc(C)cc1[N+](=O)[O-]`: “inactive”; for `CC(C)=CCC/C(C)=C/CC/C(C)=C/CO`: “inactive”. On to `O=C(O)c1ccc(S(=O)(=O)O)cc1C(=O)O`, for which the Potency entry was “inactive”. The same measure for `Nc1cccc([N+](=O)[O-])c1`: “inactive”.

In the case of `C[N+]1(CC2COC(c3ccccc3)(C3CCCCC3)O2)CCCCC1` (stereo not given), the Potency result is “inactive”. For `COc1ccc2cccc(CCNC(C)=O)c2c1`, the Potency result was “inactive”. For `CN(C)C(=O)NC1(c2ccccc2)CCN(CC[C@@]2(c3ccc(F)c(F)c3)CN(C(=O)c3ccccc3)CCO2)CC1`, the Potency result was “inactive”. For the compound `CC(CSC(=O)c1ccccc1)C(=O)N1C[C@@H](Sc2ccccc2)C[C@H]1C(=O)O` (stereo not given in full), the Potency entry is “inactive”. The same measure for `CN(C)CCN(Cc1ccccc1)c1ccccn1`: “inactive”; for `O=C1OC(=O)C2C3C=CC(C3)C12` (stereo not given): “inactive”; for `Cc1ccc(N=Nc2c(O)c(C(=O)O)cc3ccccc23)c(S(=O)(=O)O)c1`: “inactive”. The same measure for `CCOCC(O)COc1ccc(NC(=O)CC[S+](C)C)cc1` (stereo not given): “inactive”; for `COC(C)OC`: “inactive”. `CC1=CCCC(C)(C)C12CCC(C)O2` (stereo not given): the Potency entry was “inactive”.

With `O=C1c2ccccc2S(=O)(=O)N1CCCCN1CCN(c2ncccn2)CC1`, the Potency entry is “inactive”. As for `O=C(CS)Nc1ccccc1`, the Potency result is “inactive”. The same measure for `O=C1OC(CN2CCOCC2)CN1/N=C/c1ccc([N+](=O)[O-])o1` (stereo not given): “inactive”; for `CCOC(=O)C(=O)CCc1ccccc1`: “inactive”. Turning to `CC1OC(=O)C(C)OC1=O` (stereo not given), the Potency entry was “inactive”. Take `CCCOC(C(=O)OC1CCN(C)CC1)(c1ccccc1)c1ccccc1`: the Potency entry was “inactive”.
